IL1B secr inh = inflammasome signaling inhibition, IL-1 beta readout | THP-1 LPS/ATP IL-1B secretion, AlphaLISA, 16 h; hits give low values | 360,000 compounds, 4.7% hits | activity change, % at 57.5 µM; in the data active = activity change below about -50%; inconclusive = mostly about -30% to -49%
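Secreted IL-1B measured by AlphaLISA bead assay after 16 h compound exposure of THP-1 cells; compounds (final up to 57.5 uM) added 1 h before LPS (250 ng/mL) and ATP (1.25 mM) stimulation; lower signal means less secretion.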
KB-V1 cytotox = KB-V1 MDR subline cytotoxicity; KB-V1 MDR cells viability, CellTiter-Glo, 72 h; Potency, µM (doses to about 46.1 µM), actives largely listed as cytotoxic; 400,000 compounds, 3.4% hits; also: nearly all actives have a fitted effect of over 60% in size
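Luminescent ATP read-out (CellTiter-Glo, 10 min) measures survival of drug-selected KB-V1 MDR cells after 72 h, 37 degrees C compound exposure. Medium: phenol-red-free DMEM, 10% FBS. Values from fitted concentration-response curves.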
MCF10A rerep = inducers of DNA re-replication in MCF 10A breast cells; MCF 10A DNA re-replication, Hoechst nuclear intensity, 48 h; Potency, µM (series often up to 46.1 µM), actives largely listed as activators; 350,000 compounds, 2.9% hits; AID 624296; also: nearly all actives have a fitted effect of over 50% in size
SW480 rerep = induces DNA re-replication in SW480 colon adenocarcinoma cells; SW480 DNA re-replication, Hoechst DNA content imaging, 48 h; Potency, µM (titrated, usually from 46.1 µM), hits mostly activators; 340,000 compounds, 1.8% hits; AID 624297; also: nearly all actives have a fitted effect of over 55% in size
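SW480 cells exposed to compounds for 48 hr at 37 C, 5% CO2, then Hoechst-stained 40 min. Nuclear DNA content imaged by fluorescence scanning (405 nm excitation, 500-530 nm emission); re-replication scored as increased high-intensity nuclei.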
KB-3-1 cytotox = KB-3-1 parental cell cytotoxicity; 400,000 compounds, 1.4% hits; AID 1347075; Potency, µM (top dose mostly 46.1 µM), usual class: cytotoxic; KB-3-1 viability, CellTiter-Glo ATP luminescence, 72 h; also: nearly all actives have a fitted effect of over 60% in size
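KB-3-1 cells, DMEM (no phenol red) + 10% FBS; compound by pin transfer, 72 h, 37 °C. Readout: CellTiter-Glo luminescence after 10 min. Data normalized, curve-fitted.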
Hits are given with their value; – = inactive; ? = inconclusive; · = not tested or not shown; [ ] = another dose, or the depositor's remark. The list is not random: actives were taken first. Their share in the collection is about 9.9%. Unless noted, calls follow the shape of the dose curve; as a rule, active = well fitted curve in the direction sought with a large enough effect; inconclusive = small, poorly fitted or top-dose-only effect, or another doubt; inactive = no such curve, though single readings can be large; an effect the other way counts as inactive or inconclusive.

SMILES | IL1B secr inh | KB-V1 cytotox | MCF10A rerep | SW480 rerep | KB-3-1 cytotox
CSc1nc2c(c(-c3ccc(O)cc3)c1C#N)CCC2 | – | – | 26µM | – | ?
CCCCn1c(SCC(=O)Nc2cc(C)on2)nc2c1c(=O)n(C)c(=O)n2C | – | 15µM | – | – | –
CCCCc1nc(SCC(=O)N2CCCC2)c2c(=O)n(C)c(=O)n(C)c2n1 | – | ? | – | – | –
Cc1ccc(/C=C2/Sc3ccc(C(=O)NCCN4CCOCC4)cc3NC2=O)cc1 | – | – | 20.6µM | – | –
Cc1ccc(NC(=O)Cn2c(O)c(N=NC(=O)c3ccncc3)c3ccccc32)cc1 | – | – | – | – | –
Nc1nc(SCc2ccc(Br)cc2)[nH]c(=O)c1-c1ccccc1 | – | – | – | – | –
COc1cc(OC)c(C2=NOC(C(=O)NCc3cccs3)C2)cc1Cl (stereo not given) | – | 7.31µM | ? | 9.2µM | –
O=C(NCCOc1ccccc1)c1ccccc1[N+](=O)[O-] | – | – | – | – | –
CCc1ccc(NC(=O)N(Cc2ccco2)C(C)c2cccs2)cc1 (stereo not given) | ? | 20.6µM | ? | – | ?
Cc1cc(N2CCOCC2)nc2ccc(NC(=O)CCC(=O)N3CCN(c4cccc(C(F)(F)F)c4)CC3)cc12 | -76.8 | ? | 14.6µM | – | ?
COc1ccc(Nc2nccc(-c3cccc(N)c3)n2)cc1 | -86.7 | ? | ? | ? | ?
COc1ccc2c(c1)CC(NC(=O)Nc1cc(Cl)ccc1OC)CO2 (stereo not given) | · | – | · | · | –
O=C(CN1C(=O)C2CC=CCC2C1=O)Nc1ccc(F)cc1F (stereo not given) | – | – | – | – | –
CCOc1ccccc1NC(=O)Cn1nnc(C(=O)NCc2ccc3c(c2)OCO3)c1N | – | ? | 4.6µM | ? | 9.2µM
Oc1c(CN2CCCCC2)cc(COCc2ccccc2)c2cccnc12 | -105 | ? | 16µM | 3.2µM | 5.2µM
O=C(N/N=C/c1ccccc1)c1ccc(CN2C(=O)c3cccc4cccc2c34)cc1 | – | – | 16.4µM | ? | –
CCOc1cc(C(=O)Nc2ccc3c4c(cccc24)C(=O)N3CC)cc(OCC)c1OCC | – | 9.2µM | – | – | –
CC(C)[C@H](NS(=O)(=O)c1cccc(C(F)(F)F)c1)C(=O)OCC(=O)NC(=O)NCc1ccco1 | – | – | – | – | –
CCOC(=O)C1=C(COC(=O)Cc2ccc(Cl)cc2)NC(=O)NC1C (stereo not given) | – | ? | – | – | –
CCOC(=O)N1CCN(c2nnc(-c3ccc(C)cc3)c3ccccc23)CC1 | -67.1 | – | – | – | –
CN(CC(=O)Nc1c(Cl)cccc1Cl)C(=O)CNC(=O)c1sc2ccccc2c1Cl | – | – | – | – | –
COc1cccc(CN2CCC2(C)C(=O)Nc2cccc(Oc3ccccc3)c2)c1F (stereo not given) | – | 7.3µM | · | · | ?
Clc1ccc(CN2CCN(c3ncccn3)CC2)c(Cl)c1 | – | – | 23µM | ? | –
CC(C)c1ccc(NC2CCCN(C(=O)c3ccsc3)C2)cc1 (stereo not given) | ? | ? | – | – | –
Cc1ccc(C(=O)c2oc3ccccc3c2NC(=O)Cc2ccccc2)cc1 | · | – | · | · | –
SMILES | IL1B secr inh | KB-V1 cytotox | MCF10A rerep | SW480 rerep | KB-3-1 cytotox
O=S1(=O)N=C(Oc2ccccc2Br)c2ccccc21 | · | – | · | · | –
O=C(NCc1cccc(Cl)c1)c1c2c(nc3ccccc13)C(=O)N(C1CCCCC1)C2 | · | – | · | · | –
Cc1ccc(CNS(=O)(=O)c2ccc(-c3cnc(C4CC4)o3)cc2)cc1 | – | – | – | – | –
Cc1ccc(NC(=O)COc2cccc3c2OC(C)(C)C3)c(O)c1 | – | 18.4µM | – | – | –
Cc1ccc(Cn2ncc3c(NCCCN4CCOCC4)ncnc32)cc1 | – | – | – | – | –
O=C(O)CSc1nnc2c(n1)[nH]c1ccccc12 | – | – | – | – | –
COc1ccc2c(c1)CC/C(=C/c1cc(OC)c(OC)c(OC)c1)C2=O | -85 | – | ? | – | –
O=C(O)c1cccc(CN2C(=O)SC(Nc3ccccc3)C2=O)c1 (stereo not given) | – | – | 23.1µM | – | –
COc1ccc(NC(=O)CN(C)C(=O)c2ccc(N3CCCCCC3)c([N+](=O)[O-])c2)cc1 | – | – | – | – | –
O=C(c1ccccc1)c1ccc(-n2ccnc2)c([N+](=O)[O-])c1 | – | 18.4µM | – | – | –
O=c1[nH]c(C2CCN(S(=O)(=O)/C=C/c3ccccc3)CC2)nc2c1nnn2Cc1ccc(F)cc1 | -54 | – | – | ? | ?
CCn1c(=N)c(C(=O)NCc2ccccc2)cc2c(=O)n3cc(C)ccc3nc21 | · | ? | · | · | –
Cc1cc(C)c2sc(NNC(=O)c3ccc(S(=O)(=O)N4CCc5ccccc5C4)cc3)nc2c1 | – | – | ? | 5.2µM | ?
O=CN(c1ccccc1)c1ccc2ccccc2c1 | – | – | – | – | –
COc1ccc(C(CNC(=O)c2ccc(-c3ccccc3Cl)o2)N2CCOCC2)cc1 (stereo not given) | -76 | ? | ? | – | –
COC(=O)c1sccc1N/N=C/c1cccc(Oc2ccccc2)c1 | – | – | ? | – | –
COc1ccccc1Nc1nnc(SCC(=O)NC(=O)Nc2ccc3c(c2)OCCO3)s1 | – | – | 20.6µM | – | –
COC(=O)c1ccc(C)c(NS(=O)(=O)c2ccc(OC)cc2)c1 | – | 1.03µM | ? | 0.259µM | 0.731µM
CN1/C(=C\C(=O)CSc2nnc(NCc3ccccc3)s2)C(C)(C)c2ccccc21 | – | ? | 18µM | – | –
COc1ccc(-c2csc(NC(=O)c3cccc(S(=O)(=O)N4CCN(C)CC4)c3)n2)cc1 | – | – | ? | – | –
Cc1noc(C)c1S(=O)(=O)N1CCC(C(=O)Nc2ccc(OC(F)(F)F)cc2)CC1 | – | – | 15.8µM | – | –
CSCC[C@H](NC(=O)c1cccc(S(=O)(=O)N2CCN(C)CC2)c1)c1nc2ccccc2[nH]1 | – | ? | – | ? | –
COc1ccc(C(=O)Nc2ccc3[nH]ccc3c2)cc1 | – | 16µM | ? | ? | 16µM
Cn1c(CSc2nc3ccccc3s2)n[nH]c1=S | – | – | – | – | –
Cc1cc2ncn(-c3ncnc4scc(-c5ccccc5)c34)c2cc1C | – | 4.1µM | – | – | –
COc1ccc(NC(=O)C2CC(=O)N(c3ccccc3F)C2)cc1S(=O)(=O)N1CCCCC1 (stereo not given) | – | – | · | · | –
N#CC1(NC(=O)CN2CCN(S(=O)(=O)c3ccccc3F)CC2)CCCC1 | – | ? | – | – | –
CCC1CCCCN1S(=O)(=O)c1ccc(-n2cnnn2)c(C)c1 (stereo not given) | – | – | – | – | –
O=c1c(Br)c(Br)cnn1-c1ccccc1 | -106.1 | ? | ? | – | ?

Screens (PubChem)
